Assay results taken from the supplement of paper PMC12350171.
Counter-ions that a name gives are not always drawn.

Legend:
Settings in all cases: 20 µM
[1] = tested on: Haemophilus parainfluenzae; assay: growth AUC normalised to DMSO control (fraction of control); higher = less growth inhibition, active = hit call of the paper
Method in brief: (§1)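 Pathogens were passaged twice under anaerobic conditions, then inoculated into pre-reduced mGAM plates at a starting OD578 of 0.01, with compound at 20 μM and 1% DMSO, and sealed with breathable membranes. For Haemophilus parainfluenzae, the medium was supplemented with hemin and NAD. OD578 was read every hour for 24 h in three biological replicates. Growth-curve AUC was calculated by the trapezoidal rule up to the exponential-to-stationary transition and normalised to DMSO controls on the same plate.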

[2] = tested on: Salmonella enterica typhimurium; assay: as above
Method in brief: as §1

Shigella flexneri = assay: as above
Method in brief: as §1

Vibrio cholerae = assay: as above
Method in brief: as §1

[3] = tested on: Yersinia pseudotuberculosis; assay: as above
Method in brief: as §1

P. vulgatus RND KO = assay: growth AUC normalised to DMSO control (median) (fraction of control); higher = less growth inhibition, active = hit call of the paper
Method in brief: (§2)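 Area under the growth curve, calculated by the trapezoidal rule up to entry into stationary phase, was normalised to vehicle wells on the same plate. Strains had been passaged twice overnight without oxygen and then grown in mGAM in 96-well plates from OD578 0.01, each with an approved-drug library compound at 20 μM in 1% DMSO. OD578 was read hourly over 24 h in an anaerobic incubator, and the median of three biological replicates is given.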

P. vulgatus WT = assay: as above
Method in brief: as §2

[4] = tested on: S. enterica typhimurium WT; assay: as above
Method in brief: as §2

[5] = tested on: S. enterica typhimurium tolC KO; assay: as above
Method in brief: as §2

Measured: growth AUC normalised to DMSO control
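For growth AUC normalised to DMSO control (median) in this document: active when median AUC fell below 0.1.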

C#CCN(C)[C@H](C)Cc1ccccc1 [Selegiline hydrochloride]
inactive: [1] 0.985 | [2] 1.02 | Shigella flexneri 1.05 | Vibrio cholerae 1.01 | [3] 1.03 | P. vulgatus RND KO 1.03 | P. vulgatus WT 1.05 | [4] 1 | [5] 1.01

CN1CCC2(C)c3cc(O)ccc3N(C)C12 (single isomer, unassigned; (-)) [(-) Eseroline fumarate salt]
inactive: [1] 1.02 | [2] 0.999 | Shigella flexneri 1.01 | Vibrio cholerae 0.995 | [3] 1.01 | P. vulgatus RND KO 0.979 | P. vulgatus WT 0.999 | [4] 1.01 | [5] 0.999

C[C@@H]1C[C@@H]([C@H](O)CC2CC(=O)NC(=O)C2)C(=O)[C@@H](C)C1 [Cycloheximide]
inactive: [1] 1.03 | [2] 1 | Shigella flexneri 1.04 | Vibrio cholerae 1.01 | [3] 0.999 | P. vulgatus RND KO 1.01 | P. vulgatus WT 1.01 | [4] 0.999 | [5] 0.999

CC(C)[N+](C)(CCC(C(N)=O)(c1ccccc1)c1ccccc1)C(C)C [Isopropamide iodide]
inactive: [1] 0.981 | [2] 0.998 | Shigella flexneri 1 | Vibrio cholerae 1 | [3] 0.991 | P. vulgatus RND KO 0.995 | P. vulgatus WT 1.02 | [4] 1 | [5] 0.993

CC[C@@H](C(N)=O)N1CCCC1=O [Levetiracetam]
inactive: [1] 1.04 | [2] 1.01 | Shigella flexneri 1.03 | Vibrio cholerae 1.05 | [3] 1.01 | P. vulgatus RND KO 1.01 | P. vulgatus WT 1.03 | [4] 1.01 | [5] 1

CC1C=CC=CCCC=CC=CC=CC=CC(OC2OC(C)C(O)C(N)C2O)CC2OC(O)(CC(O)C(O)CCC(O)CC(O)CC(O)CC(=O)OC(C)C(C)C1O)CC(O)C2C(=O)O (configuration not stated) [Nystatine]
inactive: [1] 0.988 | [2] 0.992 | Shigella flexneri 0.959 | Vibrio cholerae 0.994 | [3] 0.989 | P. vulgatus RND KO 0.988 | P. vulgatus WT 0.996 | [4] 0.997 | [5] 1

C[C@]12CCC(=O)C(O)=C1CC[C@@H]1[C@@H]2CC[C@]2(C)C(=O)CC[C@@H]12 [Formestane]
inactive: [1] 1.01 | [2] 1.03 | Shigella flexneri 1 | Vibrio cholerae 1.01 | [3] 0.997 | P. vulgatus RND KO 0.976 | P. vulgatus WT 0.982 | [4] 0.997 | [5] 0.927

C[C@]12CCC(=O)C=C1CC[C@@H]1[C@@H]2C(=O)C[C@]2(C)C(=O)CC[C@@H]12 [Adrenosterone]
inactive: [1] 1.01 | [2] 0.996 | Shigella flexneri 1.01 | Vibrio cholerae 1 | [3] 0.993 | P. vulgatus RND KO 0.986 | P. vulgatus WT 1.02 | [4] 1.01 | [5] 0.992

C[N+]12CCC(CC1)C(OC(=O)C(O)(c1ccccc1)c1ccccc1)C2 (configuration not stated) [Clidinium bromide]
inactive: [1] 0.998 | [2] 0.969 | Shigella flexneri 0.975 | Vibrio cholerae 0.99 | [3] 0.999 | P. vulgatus RND KO 1.03 | P. vulgatus WT 0.999 | [4] 1.02 | [5] 0.997

Oc1cc(Cl)ccc1Oc1ccc(Cl)cc1Cl [Triclosan]
active: [1] 0.0433 | [2] 0.00977 | Shigella flexneri 0.0073 | Vibrio cholerae 0.184 | [4] 0.00521 | [5] 0.00694
inactive: [3] 0.911 | P. vulgatus RND KO 0.462 | P. vulgatus WT 0.357

C[CH2][Hg][S]c1ccccc1C(=O)[O-].[Na+] [Thimerosal]
inactive: [1] 1.2 | Vibrio cholerae 0.935 | [3] 1 | P. vulgatus WT 0.341 | [4] 0.91 | [5] 0.956
active: [2] 0.932 | Shigella flexneri 0.828 | P. vulgatus RND KO 0.0191

CCC1(CC)C(=O)C=CNC1=O [Pyrithyldione]
inactive: [1] 1.01 | [2] 0.992 | Shigella flexneri 1 | Vibrio cholerae 1.05 | [3] 1 | P. vulgatus RND KO 1.01 | P. vulgatus WT 1 | [4] 1.02 | [5] 0.998

CC(Cc1ccc(O)cc1)NCC(O)c1cc(O)cc(O)c1 (configuration not stated) [Fenoterol hydrobromide]
inactive: [1] 0.991 | [2] 1.01 | Shigella flexneri 0.962 | Vibrio cholerae 1.01 | [3] 0.998 | P. vulgatus RND KO 1.03 | P. vulgatus WT 1.03 | [4] 1.01 | [5] 1

COc1cc2c(c(OC)c1OC)-c1ccc(OC)c(=O)cc1[C@@H](NC(C)=O)CC2 [Colchicine]
inactive: [1] 0.981 | [2] 0.988 | Shigella flexneri 0.964 | Vibrio cholerae 0.98 | [3] 0.977 | P. vulgatus RND KO 0.988 | P. vulgatus WT 0.986 | [4] 1 | [5] 1.01

C[C@H](N)[C@H](O)c1ccc(O)c(O)c1 [Levonordefrin]
inactive: [1] 1.04 | [2] 1.01 | Shigella flexneri 1 | Vibrio cholerae 1 | [3] 1.03 | P. vulgatus RND KO 1.01 | P. vulgatus WT 1.03 | [4] 0.99 | [5] 1

C[C@]12COC(=O)C[C@@H]1CC[C@@H]1[C@@H]2CC[C@@]2(C)[C@H]1CC[C@]2(C)O [Oxandrolone]
inactive: [1] 0.995 | [2] 1.01 | Shigella flexneri 1 | Vibrio cholerae 1 | [3] 0.963 | P. vulgatus RND KO 1.03 | P. vulgatus WT 1.05 | [4] 1.01 | [5] 0.991

CCN(C(C)=O)c1cccc(-c2ccnc3c(C#N)cnn23)c1 [Zaleplon]
inactive: [1] 0.975 | [2] 0.978 | Shigella flexneri 0.954 | Vibrio cholerae 0.97 | [3] 1 | P. vulgatus RND KO 1 | P. vulgatus WT 1 | [4] 1 | [5] 0.992

C#C[C@]1(O)CC[C@H]2[C@@H]3CCC4=CC(=O)CCC4=C3C=C[C@@]21CC [Gestrinone]
inactive: [1] 1.03 | [2] 0.989 | Shigella flexneri 1.03 | Vibrio cholerae 1.01 | [3] 1.01 | P. vulgatus RND KO 1.01 | P. vulgatus WT 1.07 | [4] 1.01 | [5] 0.986
